# Bioassay records as filed in PubChem.
# Compounds with a hit are over-represented: about 11% of the library has one in this group of screens.
# Pf growth 48h = P. falciparum growth inhibition at 48 hours (one generation); P. falciparum luciferase growth in erythrocytes, 48 h; Potency, µM (series often up to 28.7 µM), for inactives: at the top dose activity change, negative = inhibition, hits mostly inhibitors; 5.9% of 310,000 active
#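 A one-generation exposure of luciferase-tagged malaria parasites in RPMI 1640/Albumax erythrocyte culture, 37 C and 5% CO2. Inhibition is inferred from decreased luminescence after adding detection reagent.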
# Pf growth 96h = inhibits malaria parasite growth, 96 h | P. falciparum luciferase reporter growth, 96 h | Potency, µM (highest dose often 28.7 µM), for inactives: top-dose activity change, negative = inhibition, actives largely listed as inhibitors | 6.9% of 320,000 active | AID 504834
#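 P. falciparum expressing integrated firefly luciferase, in erythrocytes at 2% hematocrit, 0.05% parasitemia, incubated with compounds 96 h at 37 C, 5% CO2. Growth inhibition read as loss of luminescence; two-generation exposure targets delayed-death apicoplast inhibitors.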
# HCV inhibitor = inhibitors of hepatitis C virus infection; Huh7.5.1 HCVcc-Cre infection, luciferase reporter, 44 h; Potency, µM (doses to about 41.8 µM), for the others: top-dose activity change, negative = inhibition, hits mostly inhibitors; 3.4% of 340,000 active
#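 Infectious HCV cell culture screen: compound-treated cells (1,000/well, pre-plated 4 h) are infected with HCVcc-Cre at roughly 0.5 moi and grown 44 h. Infection is quantified by luciferase signal after 15 min substrate incubation at room temperature.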
# AMA1 RON2 block = inhibitors of Plasmodium falciparum AMA1-RON2 interaction; AlphaScreen AMA1-biotinylated RON2 peptide binding; Potency, µM (highest dose often 58.2 µM), without a hit: at the top dose activity change, negative = inhibition, usual class: inhibitors; 0.2% of 360,000 active; AID 720542;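 further: 0% = vehicle wells and -100% = peptide control; nearly all actives have a fitted effect of over 45% in size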
#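 AMA1 (3D7) with his tag at 25 nM final met compounds first, then biotinylated RON2 peptide at 25 nM; detection used donor plus acceptor beads, 10 µg/mL apiece, read by AlphaScreen after 30 min at room temperature.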
# Starred values were filed as active, the others as inactive; ? = inconclusive; · = no result given; [ ] = dose if it differs, or a comment. The call rests on the fitted dose curve; in most records, active means well fitted curve in the direction sought with a large enough effect; inconclusive means small, poorly fitted or top-dose-only effect, or another doubt; inactive means no such curve, though single readings can be large; an effect the other way counts as inactive or inconclusive. Unless noted, on the % scale 0 is the no-effect control and ±100 the full control effect; potency means the concentration at half of the fitted maximal effect.
SMILES,Pf growth 48h,Pf growth 96h,HCV inhibitor,AMA1 RON2 block
CC1=NN(C(N)=S)C(=O)C1N=Nc1ccc(Cl)cc1 (stereo unspecified),?,?,-8.4%,40.5%
O=[N+]([O-])c1ccc2c(c1Nc1ccccc1)=NC1(CCCCC1)N=2,-9.1%,?,5.1%,?
CCCc1cc(NCCCO)n2c(nc3ccccc32)c1C#N,?,3.29µM*,?,-5.4%
O=C(Cc1ncc(C(F)(F)F)cc1Cl)NCc1cccnc1,-6.1%,32.2%,1.2%,0.0%
Cc1noc(C)c1COC(=O)c1cc2c3ccccc3n(C)c2s1,?,?,11.2µM*,0.0%
Cc1ccccc1-c1noc(CCC(=O)NC2CCCCC2)n1,5.4%,10.4µM*,-17.5%,-3.0%
COc1ccc2c(c1)C1(Nc3ccccc3-c3nc4ccccc4n31)C(=O)N2 (stereo unspecified),0.415µM*,·,11.4%,-3.7%
Cc1cc(C)nc(SCc2nc3nc(C)cc(C)n3c2Br)n1,10.4µM*,1.47µM*,3.1%,-4.8%
CC(C)CCOC(=O)C[N+](C)(C)CCOC1CC2CCC1(C)C2(C)C (stereo unspecified),?,246.2%,-4.7%,0.9%
C=CCn1c(SCC(=O)NC2CCCCC2)nnc1-c1cccnc1,-8.5%,77.6%,·,-1.5%
CCCCC(=O)N/N=C/c1ccc(Sc2cccc3cccnc23)o1,0.0%,4.15µM*,?,-2.0%
Cc1ccc2nc(-c3ccccn3)cc(C(=O)Nc3ccc(S(=O)(=O)N4CCOCC4)cc3)c2c1,13.1µM*,20.5%,?,14.4%
CCCNC(=O)Cn1cnc2sc(C(=O)N3CCN(CCC)CC3)c(C)c2c1=O,-0.6%,0.37µM*,6.1%,7.7%
Oc1c(CN2CCCCC2)ccc2cccnc12,·,·,10µM*,-93.1%
O=C1/C(=C/c2ccc(Cl)cc2)SC(=S)N1CCC(=O)N1CCCCC1CCO (stereo unspecified),-9.1%,13.1µM*,?,-7.1%
Cc1c(C)n(C)c2ccc(C(=O)NCCCN3CCN(c4ccccc4F)CC3)cc12,10.4µM*,-20.1%,?,-26.9%
O=c1c(Oc2ccccc2Br)c(C(F)(F)F)oc2c(CN3CCCC3)c(O)ccc12,10.4µM*,2.08µM*,13.9%,?
CNC(=S)N/N=C/c1cn(CCOc2ccccc2OC)c2ccccc12,?,?,?,12.6%[2.32 µM]
CC(NC(=O)CCNS(=O)(=O)c1cccc2nsnc12)c1ccccc1 (stereo unspecified),6.5%,2.94µM*,5.9%,4.9%
CCOc1ccc(CCNC(=O)COC(=O)c2cc(OC)c(OC)c(OC)c2)cc1OCC,?,-26.7%,·,·
O=C(COc1ccc([N+](=O)[O-])cc1)NNC(=O)Nc1cccc(F)c1,-27.6%,2.9%,6.0%,32.7%
O=C(CN1C(=O)C2C3C=CC(C3)C2C1=O)OCC(=O)c1ccc(Cl)c([N+](=O)[O-])c1 (stereo unspecified),·,·,-5.9%,-4.7%
CCOc1ccc2[nH]c3c(NCCN(C)C)ncnc3c2c1,2.33µM*,2.08µM*,·,·
CCC1CCCCN1CCCNC(=O)c1ccc2c(=O)n(Cc3ccc(OC)cc3)c(=O)[nH]c2c1 (stereo unspecified),·,?,14.1µM*,-7.1%
COc1ccc(OC)c(S(=O)(=O)NC(C)c2cnn(-c3ccccn3)c2C)c1 (stereo unspecified),7.1%,14.7µM*,42.1%,-1.6%
SMILES,Pf growth 48h,Pf growth 96h,HCV inhibitor,AMA1 RON2 block
Oc1ccc(N=Nc2cccc(C(F)(F)F)c2)cc1C=Nc1ccc(N2CCOCC2)cc1,?,3.29µM*,0.3%,-22.9%
Cc1cccnc1NC(=O)CSc1ccc2c(c1)OCCO2,49.0%,41.0%,-1.6%,7.7%
CC1C(=O)N(Cc2ccc(F)cc2)c2ccccc2N1C(=O)c1c(F)cccc1F (stereo unspecified),?,11.7µM*,?,-3.3%
CCOc1ccc(CCNC(=O)COC(=O)c2cc(OC)c(OC)cc2[N+](=O)[O-])cc1OCC,14.7µM*,?,?,-17.0%
O=C(c1ccco1)N(CCCN1CCOCC1)c1nc(-c2ccc(Cl)cc2)cs1,?,29.9%,11.2µM*,0.7%
Cn1c(=O)c(C(=O)COC(=O)c2cc(-c3ccccc3)nc3ccccc23)c(N)n(Cc2ccccc2)c1=O,?,?,0.0%[8.37 µM],·
O=C(CSc1nc2ccccc2s1)NCc1cc([N+](=O)[O-])ccc1O,7.1%,?,3.6%,2.1%
O=C(Nc1ccccc1)c1nnsc1S(=O)c1ccc(Cl)cc1 (stereo unspecified),63.5%,15.1%,0.5%,-3.8%
Cc1coc2c(C)c3oc(=O)c(CCC(=O)N4CCC(C(=O)NCCCC(=O)O)(c5ccccc5)CC4)c(C)c3cc12,?,9.28µM*,-0.6%,-29.6%
Cc1cccc(OC(C)C(=O)N/N=C\c2ccncc2)c1 (stereo unspecified),2.8%,?,-10.8%,7.5%
C/C(=N\NC(=O)C1CCCC1)c1ccc(Cl)cc1,35.1%,18.6%,12.7%,-8.9%
CCN1CCCC1CNC(=O)c1ccc2c(c1)NC(=O)/C(=C\c1ccc(C)cc1)S2 (stereo unspecified),?,?,6.31µM*,-21.8%
COc1ccc(/C=C(\NC(=O)c2ccco2)C(=O)NC(Cc2ccccc2)C(=O)O)cc1 (stereo unspecified),15.0%,?,23.6%,6.6%
C/C(=C\c1ccccc1)CN1CCN(C)CC1,-13.6%,0.0522µM*,-8.6%,-5.1%
Cc1ccc(S(=O)(=O)N2CCN(C(C)C(=O)Nc3ccccc3-c3ccccc3)CC2)cc1 (stereo unspecified),9.28µM*,7.38µM*,?,-4.8%
CC(=O)C1=CCC(c2ccccc2)N(Cc2ccccc2)C1 (stereo unspecified),·,·,·,-13.5%
COC(=O)C1=CN(Cc2cccs2)C=C(C(=O)OC)C1c1cccc(Cl)c1,9.28µM*,?,?,29.3%
CC(=O)Nc1ccc(S(=O)(=O)N2CCN(c3cc(C)ccc3C)CC2)cc1,-19.7%,13.1µM*,-9.4%,-9.0%
Cc1cccc(C)c1NC1=NC2(CCCCC2)N=C(N)N1,?,95.4%,-4.8%,-11.6%
CN(C)CCNc1c2c(nc3nnnn13)CCCC2,27.9%,?,1.0%,10.8%
Cc1ccc(C)c(N2CCN(S(=O)(=O)c3ccc4c(c3)NC(=O)CC(=O)N4)CC2)c1,3.3%,-12.4%,24.7%,5.1%
O=C(NN1C(=O)C2C(c3ccccc3)C=CC(c3ccccc3)C2C1=O)c1cccc(Br)c1 (stereo unspecified),-2.5%,?,-2.3%,0.3%
COc1ccc(C2=NS(=O)(=O)N(C)C(C(=O)Nc3ccc(C(C)=O)cc3)=C2)cc1OC,-11.0%,31.7%,11.2µM*,-4.0%
